Inconclusive results are not listed. The source made the active and inactive calls. The call rests on the fitted dose curve; in most records, active means well fitted curve in the direction sought with a large enough effect; inconclusive means small, poorly fitted or top-dose-only effect, or another doubt; inactive means no such curve, though single readings can be large; an effect the other way counts as inactive or inconclusive.
Legend:
[1] = SW1088 Cancer Cell Toxicity qHTS against the NCATS CANVASS Library (AID 1347350); further: nearly all actives have a fitted effect of over 75% in size; further: potency means the concentration at half of the fitted maximal effect
Outline: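 Per well, 1000 cells; exposure 72 h with compound at 11 final concentrations; readout CellTiter-Glo luminescence.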

[2] = HEK293 18hr Apoptosis Induction qHTS against the NCATS CANVASS Library (AID 1347357)
Outline: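 Caspase-3/7 luminescence (DEVD substrate, Caspase-Glo) after 18 h compound exposure of HEK293 cells, 500 cells/well; 11-point series; doxorubicin titration as control.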

[3] = HPAF-II 12hr Apoptosis Induction qHTS against the NCATS CANVASS Library (AID 1347358)
Outline: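 Caspase-Glo 3/7 luminescence (DEVD substrate) reports caspase activity in HPAF-II cells after 12 h compound treatment at 37 degrees C. Compounds were tested in an 11-point series. Doxorubicin served as control.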

[4] = HEK293 24hr Apoptosis Induction qHTS against the NCATS CANVASS Library (AID 1347359)
Outline: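 HEK293 cells (500/well, DMEM + 10% FBS) were exposed to compounds in an 11-point series for 24 hours at 37 degrees C, then caspase-3/7 activity was read by Caspase-Glo DEVD luciferase luminescence after 15 min.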

[5] = HPAF-II 18hr Apoptosis Induction qHTS against the NCATS CANVASS Library (AID 1347360)
Outline: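 Caspase-Glo 3/7 luminescence (DEVD substrate) after 15 min RT; HPAF-II, 500 cells/well, 18 h compound exposure at 37 degrees C, qHTS series; doxorubicin control 0.1nM - 4uM.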

[6] = HEK293 12hr Apoptosis Induction qHTS against the NCATS CANVASS Library (AID 1347361)
Outline: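 500 HEK293 cells/well; cpds pin-transferred, 11-pt conc series; 12 h, 37 degrees C/5% CO2; Caspase-Glo 3/7 added, 15 min RT dark; luminescence.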

[7] = target: Luciferin 4-monooxygenase (Photinus pyralis) (UniProt P08659); assay: Firefly luciferase counterscreen qHTS: Assay Interference Panel against the NCATS CANVASS Library (AID 1347363); further: series mostly up to about 57 µM
Outline: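 Purified P. pyralis luciferase was added to compounds (11-point series) preincubated 15 min at room temperature with substrate containing 0.013 mM D-luciferin and 0.013 mM ATP; luminescence was read after 5 min.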

[8] = KB-3-1 Cancer Cell Toxicity qHTS against the NCATS CANVASS Library (AID 1347366); further: nearly all actives have a fitted effect of over 75% in size; further: potency means the concentration at half of the fitted maximal effect
Outline: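 500 KB-3-1 cells/well; compounds pin-transferred, 11-pnt series; 72 hr, 37C/5% CO2; CellTiter-Glo, 10 min RT; luminescence read-out.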

[9] = G06 Cancer Cell Toxicity qHTS against the NCATS CANVASS Library (AID 1347368); further: nearly all actives have a fitted effect of over 60% in size; further: potency means the concentration at half of the fitted maximal effect
Outline: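 ATP luminescence (CellTiterGlo) readout of cytotoxicity. Canine G06 glioma cells, 500/well, 72 hr incubation at 37C with compounds; bortezomib titration served as control.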

[10] = MCF7 Cancer Cell Toxicity qHTS against the NCATS CANVASS Library (AID 1347369); further: potency means the concentration at half of the fitted maximal effect
Outline: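 Luminescent ATP signal (CellTiterGlo) served as the cytotoxicity read-out after MCF7 breast cancer cells had been incubated 72 hr at 37C with natural products in an 11-point titration.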

[11] = J3T Cancer Cell Toxicity qHTS against the NCATS CANVASS Library (AID 1347371); further: potency means the concentration at half of the fitted maximal effect
Outline: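 Dog glioma J3T, 500 cells/well; cpd 11-pt qHTS; 72 hr, 37C/5% CO2; CellTiterGlo ATP luminescence readout.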

[12] = target: Nuclear receptor subfamily 1 group I member 3 (Homo sapiens) (UniProt Q14994); assay: qHTS for Constitutive Androstane Receptor (CAR) Antagonist screened against the NCATS CANVASS Library (AID 1347372); further: potency means the concentration at half of the fitted maximal effect
Outline: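 Cells were seeded and left 4hr to attach, then received compound at 11 concentrations and 50 nM CITCO. Following 24hr incubation, fluorescence viability and luciferase luminescence were read sequentially.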

[13] = target: Nuclear receptor subfamily 1 group I member 3 (Homo sapiens) (UniProt Q14994); assay: qHTS for Constitutive Androstane Receptor (CAR) Agonist screened against the NCATS CANVASS Library (AID 1347373);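 further: every well also contained 1.5 µM PK11195 alongside the test compound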
Outline: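 Luciferase read-out (ONE-Glo, 30 min RT) of CYP2B6-2.2kb promoter activity in double-stable HepG2-hCAR cells after 24hr compound exposure with 1.5uM PK11195 present; viability measured first by CellTiter-Fluor.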

[14] = 10-beta competent E. coli microbial cell viability qHTS against the NCATS CANVASS Library (AID 1347376); further: series mostly up to about 46 µM
Outline: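 Luminescence from BacTiter-Glo ATP detection served as the viability read-out; bacteria (0.2 OD) had been incubated overnight at 37C with pin-transferred compounds at 11 concentrations.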

[15] = qHTS for H2AX Agonists against the NCATS CANVASS Library (AID 1347378)
Outline: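 TR-FRET readout (ex 320 nm, em 665/620 nm ratio) of phospho-H2AX (S139) in CHO-K1 lysates. Cells treated 3 hr at 37C with compound titration, 0.76% DMSO; lysis 30 min, antibody detection 24 hr at RT.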

[16] = qHTS for Inflammasome Signaling Inhibitors: IL-1-beta AlphaLISA screen against the NCATS CANVASS Library (AID 1347379);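 further: human THP-1 cells primed with LPS then triggered with ATP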;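 on Potency: secreted IL-1B measured as AlphaLISA emission at 615 nm; potency means the concentration at half of the fitted maximal effect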
Outline: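 THP-1, 1 hr compound pre-incubation, then LPS 250 ng/mL + ATP 1.25 mM (final); 16 hr total with compound; IL-1B AlphaLISA, ex 680/em 615 nm; 11-point qHTS, up to 57.5 uM final.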

[17] = Inflammasome Signaling qHTS Counterscreen: IL-1-beta AlphaLISA counterscreen against the NCATS CANVASS Library (AID 1347381);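 further: cell-free check with purified IL-1β in medium and no THP-1 cells; series mostly up to about 57 µM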
Outline: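 Here, no cellular stimulation occurs; compounds in an 11-point series meet 4 pg purified IL-1-beta directly. Bead-based AlphaLISA detection follows (1 h acceptor/antibody, then 30 min donor, dark, room temperature), with excitation at 680 nm.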

[18] = qHTS assay for small molecule disruptors of mitochondrial membrane potential screened against the NCATS CANVASS Library (AID 1347389); further: nearly all actives have a fitted effect of over 60% in size; further: potency means the concentration at half of the fitted maximal effect
Outline: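 Red/green fluorescence ratio read-out: J-aggregates ex 540/em 590 nm, monomers ex 490/em 535 nm. HepG2, 1 hr compound treatment, then 30 min Mito-MPS dye at 37C. 11-pt qHTS concentration series.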

[19] = qHTS for inhibitors of Wild type Zika virus screened against the NCATS CANVASS Library (AID 1347396);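 further: ATP luminescence of surviving cells so rescue from viral cell killing; series mostly up to about 46 µM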
Outline: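 Vero 766 (African green monkey) cells, 1000 per well, attached overnight, then compounds were added in an 11-point series before wild-type Zika virus infection. After 72 h at 37C, cell viability was read as CellTiter Glo luminescence.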

[20] = DH5-alpha competent E. coli microbial cell viability qHTS against the NCATS CANVASS Library (AID 1347377); details: outcome: dose series up to 46.1 µM unless noted
Outline: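 Luminescent ATP read-out (BacTiter-Glo, 20 min RT) after overnight 37C culture of DH5-alpha E. coli with compounds; daunomycin control at 0.2 nM–9.2 uM final.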

Measured: Potency

Chain of Luciferin 4-monooxygenase (Photinus pyralis) (P08659 whole entry, looked up): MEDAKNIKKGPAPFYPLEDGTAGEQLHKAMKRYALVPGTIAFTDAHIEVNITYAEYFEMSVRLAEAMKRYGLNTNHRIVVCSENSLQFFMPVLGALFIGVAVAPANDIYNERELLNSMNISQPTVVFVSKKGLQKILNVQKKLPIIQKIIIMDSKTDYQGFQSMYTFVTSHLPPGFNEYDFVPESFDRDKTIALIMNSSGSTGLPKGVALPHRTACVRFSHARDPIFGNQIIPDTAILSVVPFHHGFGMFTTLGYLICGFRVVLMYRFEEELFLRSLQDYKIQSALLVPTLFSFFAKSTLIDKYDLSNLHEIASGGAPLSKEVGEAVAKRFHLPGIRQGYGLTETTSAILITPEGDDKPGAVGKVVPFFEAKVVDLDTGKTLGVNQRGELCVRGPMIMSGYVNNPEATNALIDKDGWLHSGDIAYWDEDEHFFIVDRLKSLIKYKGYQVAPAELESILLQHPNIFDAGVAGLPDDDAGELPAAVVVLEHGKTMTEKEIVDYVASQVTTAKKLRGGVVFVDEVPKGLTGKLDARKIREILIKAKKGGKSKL
Chain of Nuclear receptor subfamily 1 group I member 3 (Homo sapiens) (Q14994 whole entry, looked up): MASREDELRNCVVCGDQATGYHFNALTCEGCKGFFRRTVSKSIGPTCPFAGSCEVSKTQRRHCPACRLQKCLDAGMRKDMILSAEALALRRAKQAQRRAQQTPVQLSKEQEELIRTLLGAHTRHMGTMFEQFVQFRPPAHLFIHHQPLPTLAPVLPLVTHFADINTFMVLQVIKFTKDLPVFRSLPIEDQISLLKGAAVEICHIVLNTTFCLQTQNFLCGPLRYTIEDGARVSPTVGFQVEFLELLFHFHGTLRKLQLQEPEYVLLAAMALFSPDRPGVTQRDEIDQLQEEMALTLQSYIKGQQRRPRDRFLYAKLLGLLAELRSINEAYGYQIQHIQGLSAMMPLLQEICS

CCC(C)=C1OC(=O)[C@H](C)[C@H](O)[C@H](Cc2cccnc2)NC(=O)C(NC(=O)c2ncccc2O)C(C)OC1=O (some centres not stated)
not listed: [20]
inactive: all other assays above

CN1CC[C@]2(c3cccc4c3N[C@H]3N(C)CC[C@@]43[C@]34CCN(C)[C@H]3Nc3ccccc34)c3ccccc3N[C@H]12
active: [9] 7.43 µM | [10] 11.7 µM | [11] 9.35 µM | [16] 21.7 µM
not listed: [1] | [8] | [12] | [19]
inactive: all other assays above

COC(=O)[C@@]12Oc3cccc(O)c3C(O)=C1C(=O)C[C@H](C)[C@H]2O
not listed: [20]
inactive: all other assays above

COc1cc([C@@H]2c3cc4c(cc3C[C@@]3(O[C@@H]5O[C@H](CO)[C@@H](O)[C@H](O)[C@H]5O)COC(=O)[C@H]23)OCO4)cc(OC)c1OC
active: [8] 0.0372 µM | [9] 0.0418 µM | [12] 0.066 µM
not listed: [1] | [11] | [19]
inactive: all other assays above

C/C=C/[C@H]1[C@H]2C(=O)c3c(O)c(C)c(O)c(C)c3[C@]1(C(=O)O)C(=O)C=C2C
inactive: all assays above

C[C@@]12CCC[C@@](C)(C(=O)O)[C@H]1C[C@@H](O)[C@@]13C[C@@H](CC[C@@H]21)[C@](C)(O)C3
not listed: [14]
inactive: all other assays above

CCC(=O)N[C@@H](C[C@H](C)C(Cl)(Cl)Cl)C(=O)N1C(=O)C=C(OC)[C@@H]1C[C@H](C)CCl
active: [1] 16.8 µM | [12] 10.5 µM
not listed: [3] | [18] | [20]
inactive: all other assays above

COC12OC1(C13OC1(OC)C(=O)c1cc4cc(C)oc(=O)c4c(O)c1C3O)C(O)c1c(cc3cc(C)oc(=O)c3c1O)C2=O (configuration not stated)
active: [1] 18.8 µM
not listed: [19]
inactive: all other assays above

CN1CC[C@@]2([C@@]34CCN(C)[C@@H]3Nc3ccccc34)c3ccccc3N[C@@H]12
not listed: [9] | [20]
inactive: all other assays above

CC(C)=CCC[C@]1(C)[C@H]2CC(=O)[C@@]3(CO3)[C@@H]1C2
inactive: all assays above

O=C(OC[C@H]1O[C@@H](OC(=O)c2cc(O)c(O)c(O)c2)[C@H](OC(=O)c2cc(O)c(O)c(O)c2)[C@@H](OC(=O)c2cc(O)c(O)c(O)c2)[C@@H]1OC(=O)c1cc(O)c(O)c(O)c1)c1cc(O)c(O)c(O)c1
active: [9] 23.5 µM
not listed: [1] | [7] | [8] | [15] | [18] | [20]
inactive: all other assays above

C/C=C(/C)c1cc(O)c(C)c2c1Oc1cc(O)cc(C)c1C(=O)O2
active: [18] 10.5 µM
not listed: [1]
inactive: all other assays above
